# Results: the supplement of paper PMC8728848
# Many of the other results were omitted from the sample, so the strongest signals are more common in it than they were.
# B1: LSECtin (Homo sapiens), Q6UXB4 (protein)
# chain: MEQESALRELRERVTQGLAEAGRGREDVRTELFRALEAVRLQNNSCEPCPTSWLSFEGSCYFFSVPKTTWAAAQDHCADASAHLVIVGGLDEQGFLTRNTRGRGYWLGLRAVRHLGKVQGYQWVDGVSLSFSHWNQGEPNDAWGRENCVMMLHTGLWNDAPCDSEKDGWICEKKAQLLTPPSALEPRPLQHVVSWGLLTSLAPGADCQRVFSSSSTAAESQKHLAQHSPVQPSAWALGPPCRPHPNSTHADPT
# Assays:
# Experiment in all cases: glycan array binding signal (z-score within array); higher = stronger binding
# Details in all cases: glycan notation: IUPAC condensed, linker removed
# [1] = biological target: Fuc(a1-2)Gal(b1-3)GalNAc
# Summary of the method: (§1)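 Glycan array binding is given as a within-array Z-score, which can be read as non-binding when negative. The arrays, 3228 of them, came from the Consortium for Functional Glycomics database and were retained only where the protein sequence was available. Z-scores were averaged across arrays of the same protein sequence at different concentrations or buffers and across linkers.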
# [2] = biological target: Fuc(a1-2)Gal(b1-4)Glc
# Summary of the method: as §1
# [3] = biological target: Fuc(a1-2)[Gal(a1-3)]Gal(b1-3)GlcNAc
# Summary of the method: as §1
# [4] = biological target: Fuc(a1-2)[Gal(a1-4)]Gal(b1-4)GlcNAc
# Summary of the method: as §1
# [5] = biological target: Fuc(a1-3)[Gal(b1-4)]GlcNAc(b1-4)Gal(b1-4)[Fuc(a1-3)]GlcNAc(b1-4)Gal(b1-4)[Fuc(a1-3)]GlcNAc
# Summary of the method: as §1
# [6] = biological target: Fuc(a1-3)[Gal3S(b1-4)]Glc6S
# Summary of the method: as §1
# [7] = biological target: Gal(a1-4)Gal(b1-4)Glc
# Summary of the method: as §1
# [8] = biological target: Gal(b1-2)Gal
# Summary of the method: as §1
# [9] = biological target: Gal(b1-3)GlcNAc(b1-3)Gal(b1-4)Glc
# Summary of the method: as §1
# [10] = biological target: Gal(b1-3)[Fuc(a1-4)]GlcNAc(b1-3)Gal(b1-4)[Fuc(a1-3)]GlcNAc
# Summary of the method: as §1
# [11] = biological target: GalNAc(b1-3)Gal
# Summary of the method: as §1
# [12] = biological target: GlcNAc(b1-2)Man(a1-3)[GlcNAc(b1-2)Man(a1-6)]Man(b1-4)GlcNAc(b1-4)GlcNAc
# Summary of the method: as §1
# [13] = biological target: GlcNAc(b1-3)Man
# Summary of the method: as §1
# [14] = biological target: GlcNAc(b1-6)GalNAc
# Summary of the method: as §1
# [15] = biological target: Kdn(a2-3)Gal(b1-4)GlcNAc
# Summary of the method: as §1
# [16] = biological target: Man(a1-2)Man(a1-3)[Man(a1-2)Man(a1-6)]Man
# Summary of the method: as §1
# [17] = biological target: Neu5Ac(a2-3)Gal(b1-3)GalNAc(b1-3)Gal(a1-4)Gal(b1-4)Glc
# Summary of the method: as §1
# [18] = biological target: Neu5Ac(a2-3)Gal(b1-3)GalNAc6S
# Summary of the method: as §1
# [19] = biological target: Neu5Ac(a2-3)Gal(b1-4)GlcNAc(b1-6)[Neu5Ac(a2-3)Gal(b1-3)]GalNAc
# Summary of the method: as §1
# [20] = biological target: Neu5Ac(a2-6)Gal(b1-4)GlcNAc(b1-2)Man(a1-3)[GlcNAc(b1-2)Man(a1-6)]Man(b1-4)GlcNAc(b1-4)GlcNAc
# Summary of the method: as §1
# [21] = biological target: Neu5Ac(a2-6)Gal(b1-4)GlcNAc(b1-2)Man(a1-6)[GlcNAc(b1-2)Man(a1-3)]Man(b1-4)GlcNAc(b1-4)GlcNAc
# Summary of the method: as §1
# [22] = biological target: Neu5Ac(a2-6)GalNAc(b1-4)GlcNAc
# Summary of the method: as §1
binder,measurement,setting,value
B1,glycan array binding signal (z-score),[1],-0.303
same,glycan array binding signal (z-score),[2],3.15
same,glycan array binding signal (z-score),[3],-0.278
same,glycan array binding signal (z-score),[4],2.9
same,glycan array binding signal (z-score),[5],-0.279
same,glycan array binding signal (z-score),[6],0.092
same,glycan array binding signal (z-score),[7],-0.309
same,glycan array binding signal (z-score),[8],-0.302
same,glycan array binding signal (z-score),[9],-0.295
same,glycan array binding signal (z-score),[10],-0.241
same,glycan array binding signal (z-score),[11],-0.287
same,glycan array binding signal (z-score),[12],5.09
same,glycan array binding signal (z-score),[13],0.057
same,glycan array binding signal (z-score),[14],-0.174
same,glycan array binding signal (z-score),[15],-0.308
same,glycan array binding signal (z-score),[16],0.406
same,glycan array binding signal (z-score),[17],-0.275
same,glycan array binding signal (z-score),[18],-0.307
same,glycan array binding signal (z-score),[19],-0.297
same,glycan array binding signal (z-score),[20],5.63
same,glycan array binding signal (z-score),[21],5.21
same,glycan array binding signal (z-score),[22],-0.301
